# Measurements from PubChem BioAssay (NCATS).
# Inconclusive results are not listed. The source made the active and inactive calls. Unless noted, the call rests on the fitted dose curve; in most records, active means well fitted curve in the direction sought with a large enough effect; inconclusive means small, poorly fitted or top-dose-only effect, or another doubt; inactive means no such curve, though single readings can be large; an effect the other way counts as inactive or inconclusive.
# Assays:
# [1] = qHTS profiling of the MIPE4 collection as inhibitors of Plasmodium falciparum (DD2) proliferation (AID 743345; call rule not given here); conditions: P. falciparum Dd2 in erythrocytes, SYBR Green DNA, 72 h; at 28.5 µM (top of the series) unless noted
# Procedure, shortened: (§1)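 Erythrocytes infected with P. falciparum (0.3% parasitemia, 2.5% hematocrit) incubated with compounds 72 h at 37 C, 5% CO2. Lysis with saponin/Triton buffer containing SYBR Green I, overnight at room temperature in the dark; DNA fluorescence (485/535 nm) normalised to 0.29 uM artemisinin and DMSO.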
# [2] = qHTS profiling of the MIPE4 collection as inhibitors of Plasmodium falciparum (DD2) proliferation (Rep 2) (AID 743346; call rule not given here); conditions: P. falciparum Dd2 in erythrocytes, SYBR Green DNA, 72 h; at 28.5 µM (top of the series) unless noted
# Procedure, shortened: as §1
# [3] = qHTS profiling of the MIPE4 collection as inhibitors of Plasmodium falciparum (HB3) proliferation (AID 743347; call rule not given here;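 further: plate controls were DMSO vehicle wells for no effect and artemisinin wells for full effect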); conditions: P. falciparum HB3 in erythrocytes, SYBR Green DNA, 72 h; at 28.5 µM (top of the series) unless noted
# Procedure, shortened: as §1
# [4] = High-throughput drug toxicity screening in the BPDCN cell line Gen2.2 (AID 1224824; call rule not given here;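 further: cells exposed to compounds for 48 h before reading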); conditions: Gen2.2 BPDCN cells; at 45.8 µM (top of the series) unless noted
# Procedure, shortened: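 Gen2.2 cells, 500 per well in phenol red-free RPMI with 10% FBS, exposed to compounds 48 h at 37 C, 5% CO2; viability by CellTiter-Glo luminescence. Percent activity scaled to DMSO (100%) and 9.2 uM bortezomib final (0%).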
# [5] = High-throughput drug toxicity screening in the BPDCN cell line Cal-1 (AID 1224825; call rule not given here); conditions: Cal-1 BPDCN cell viability, qHTS; at 45.8 µM (top of the series) unless noted
# Procedure, shortened: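 Exponentially growing Cal-1 cells, 500 per well in phenol red-free RPMI with 10% FBS, were exposed to compounds for 48 h at 37 °C, 5% CO2. Viability was read by CellTiter-Glo luminescence and normalised to DMSO (100%) and 9.2 uM bortezomib (0%).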
# [6] = qHTS assay for measurement of the activity of small molecule inhibitors on Zika virus induced Caspase-3 activity in human iPSC derived neural progenitor cells (hNPCs) (AID 1224857); further: % of control where 0% means no effect; nearly all actives have a fitted effect of over 65% in size
# Procedure, shortened: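 Pretreat hNPCs with compound 1 h; infect ZIKV 2 FFU/cell; 6 h 37 C, 5% CO2; Caspase-Glo 3/7, 30 min RT; luminescence; normalize to no-virus and virus-only wells.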
# [7] = qHTS assay for measurement of the activity of small molecule inhibitors on Zika virus induced Caspase-3 activity in human astrocytoma cells (AID 1224859);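 further: plate controls were ZIKV-infected untreated cells for no effect and uninfected cells for full effect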
# Procedure, shortened: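 Human SNB-19 astrocytoma cells in RPMI 1640 with 10% FBS receive compound one hour ahead of Zika virus at 2 FFU/cell. After 6 h infection, caspase-3/7 activity is detected by Caspase-Glo luminescence.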
# [8] = qHTS Screen of the MIPE 4.0 Collection Against Ewings Sarcoma (TC71) (AID 1259253); further: nearly all actives have a fitted effect of over 40% in size; further: potency means the concentration at half of the fitted maximal effect
# Procedure, shortened: (§2)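 Here, cells in 5% FBS RPMI were exposed for two days (48 h) to compound dilutions added four hours after plating. ATP-based CellTiter-Glo luminescence measured viability, normalized to vehicle and no-cell blanks.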
# [9] = qHTS Screen of the MIPE 4.0 Collection Against Ewings Sarcoma (EW8) (AID 1259255); further: nearly all actives have a fitted effect of over 35% in size; further: potency means the concentration at half of the fitted maximal effect;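 on viability: 100% = DMSO-treated cells and 0% = medium-only wells without cells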
# Procedure, shortened: as §2
# [10] = qHTS Screen of the MIPE 4.0 Collection Against Ewings Sarcoma (TC32) (AID 1259256); further: nearly all actives have a fitted effect of over 45% in size; further: potency means the concentration at half of the fitted maximal effect
# Procedure, shortened: as §2
# [11] = qHTS profiling for inhibitors of Plasmodium falciparum (3D7) proliferation (AID 743322; call rule not given here;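 further: infected erythrocytes exposed to compound for 72 h before lysis; 100% = DMSO vehicle wells and 0% = 0.29 µM artemisinin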); conditions: P. falciparum 3D7 proliferation; at 28.7 µM (top of the series)
# Procedure, shortened: as §1
# [12] = qHTS profiling for inhibitors of Plasmodium falciparum (DD2) proliferation (AID 743323; call rule not given here); conditions: lower = more inhibition; at 28.7 µM (top of the series)
# Procedure, shortened: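 SYBR Green fluorescence (ex 485, em 535 nm) of lysed cultures gives parasite DNA content; wells normalized to artemisinin (0.29 uM) and DMSO controls. Infected red cells: 0.3% parasitemia, 2.5% hematocrit, 72 h, 37 C.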
# [13] = qHTS profiling for inhibitors of Plasmodium falciparum (HB3) proliferation (AID 743324); conditions: Plasmodium falciparum HB3 blood-stage proliferation; at 28.7 µM (top of the series);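 further: 100% = DMSO vehicle wells and 0% = artemisinin-treated control wells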
# Procedure, shortened: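 P. falciparum HB3 grown in erythrocytes (0.3% parasitemia, 2.5% hematocrit final) with compound for 72 h at 37 C, 5% CO2. Parasite DNA detected by SYBR Green after saponin/triton lysis overnight; normalized to 0.29 uM artemisinin and DMSO.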
# [14] = Identifying Small Molecule Inhibitors of Pancreatic Cancer Stem Cells (SN12C, Adherent) (AID 1259358);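 further: cell survival measured after 48 h of compound exposure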; further: potency means the concentration at half of the fitted maximal effect
# Procedure, shortened: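 Luminescent ATP readout (CellTiter-Glo) quantifies surviving cells after a 48 h drug incubation. Normalization uses DMSO wells as no inhibition and media-only wells as full inhibition; bortezomib served as positive control.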
# [15] = Identifying Small Molecule Inhibitors of Pancreatic Cancer Stem Cells (Panc1, Spheroid) (AID 1259359);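 further: potency means the concentration at half of the fitted maximal effect; compound exposure lasted 48 h before reading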
# Procedure, shortened: (§3)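 Cytotoxicity read by CellTiter-Glo luminescence after 48 h compound exposure at 37C; percent activity scaled between DMSO-treated cells and cell-free wells. Spheroid formats used cells pre-formed 14 days in stem cell media on hydrogel.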
# [16] = qHTS profiling of the MIPE4 collection as inhibitors of Plasmodium falciparum (3D7) proliferation (AID 743344; call rule not given here;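 further: scaled between DMSO vehicle wells and 0.29 µM artemisinin as full inhibition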); conditions: P. falciparum 3D7 in erythrocytes, SYBR Green DNA fluorescence, 72 h; at 28.5 µM (top of the series) unless noted
# Procedure, shortened: as §1
# [17] = qHTS Screen of the MIPE 4.0 Collection Against Ewings Sarcoma (RDES) (AID 1259252); further: nearly all actives have a fitted effect of over 35% in size; further: potency means the concentration at half of the fitted maximal effect
# Procedure, shortened: as §2
# [18] = Identifying Small Molecule Inhibitors of Pancreatic Cancer Stem Cells (A2780, Spheroid) (AID 1259357); conditions: Potency: A2780 spheroid viability;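 further: compound exposure lasted 48 h before the ATP luminescence read; 100% = DMSO treated cells and 0% = wells without cells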
# Procedure, shortened: as §3
SMILES,"parasite growth remaining, % of DMSO control (lower = more inhibition) [1] [%]","parasite growth, % of control (lower = inhibition) [2] [%]","growth, % of control [3] [%]","cell viability, % of control (lower = more cytotoxic) [4] [%]",viability (% of control) [5] [%],Potency [6],Potency [7],Potency [8],Potency [9],Potency [10],remaining parasite growth % (stronger effect = lower value) [11] [%],"activity, percent of control [12] [%]","remaining proliferation (% of control), lower = more inhibition [13] [%]",Potency [14],Potency [15],"parasite growth, % of DMSO control [16] [%]",Potency [17],Potency [18]
Cc1cc(N2CCOCC2)cc2[nH]c(-c3c(NC[C@@H](O)c4cccc(Cl)c4)cc[nH]c3=O)nc12,15.8,14,3.57,25,3.1,inactive,inactive,590 nM (active),20900 nM (active),1870 nM (active),–,–,–,–,–,–,–,–
CC(C)C[C@H](NC(=O)CNC(=O)c1cc(Cl)ccc1Cl)B(O)O,7.7,7.79,3.75,2.43,4.79,inactive,inactive,332 nM (active),148 nM (active),469 nM (active),-0.752,-0.333,-0.908,132 nM (active),93.5 nM (active),–,–,–
COc1cc(OC2CCN(C)CC2)ccc1Nc1ncc2c(n1)n(C1CCCC1)c(=O)n2C,9.37,18.2,7.29,6.18,3.73,inactive,inactive,4690 nM (active),7430 nM (active),4690 nM (active),9.94,3.56,1.94,16600 nM (active),–,9.89,–,–
Cc1cc(Nc2cc(N3CCN(C)CC3)nc(Sc3ccc(NC(=O)C4CC4)cc3)n2)n[nH]1,–,22.4,2.93,36.4,12.3,inactive,–,6620 nM (active),296 nM (active),1180 nM (active),39.3,68.3,9.14,20900 nM (active),–,11.5,3720 nM (active),–
CCCNC(=O)Nc1ccc(Oc2ncnc3cc(OC)c(OC)cc23)cc1Cl,–,–,–,69.6,92.7,inactive,–,inactive,inactive,inactive,–,–,–,–,–,–,inactive,–
COc1cc(Nc2ncc(F)c(Nc3ccc4c(n3)N(COP(=O)(O)O)C(=O)C(C)(C)O4)n2)cc(OC)c1OC,87.2,22.9,11.1,56.3,10.3,inactive,–,16600 nM (active),7430 nM (active),3320 nM (active),–,–,–,–,–,–,–,–
O=C(Cc1ccc(-c2ccc(OCCN3CCOCC3)cc2)cn1)NCc1ccccc1,20.2,27.1,11.9,49.1,9.81,–,–,37.2 nM (active),23.5 nM (active),23.5 nM (active),–,–,–,–,–,20.6,23.5 nM (active),–
O=C(C=Cc1c(C(=O)O)[nH]c2cc(Cl)cc(Cl)c12)Nc1ccccc1,107,–,188,115,98.9,–,inactive,inactive,inactive,inactive,118,103,99.1,inactive,–,157,inactive,inactive
